# TGFb SMAD3 inh: TGF-b pathway inhibition | Potency, µM (highest dose often 46.1 µM), without a hit: at the top dose activity, negative = inhibition, hits mostly inhibitors | hit rate 1.2% among 410,000 | HepG2 CAGA-GFP TGF-b/SMAD3 reporter, GFP fluorescence, 18 h; TGF-beta stimulated, 500 pg/mL final; also: % is scaled to controls: 0 for no effect and ±100 for the full control effect; nearly all actives have a fitted effect of over 65% in size
#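 TGF-beta reporter screen: HEPG2 CAGA-GFP, 1% FBS, 500 pg/mL TGF-beta final, 18 h; per-cell GFP summed per well; curves fitted and categorized by class.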
# KB-V1 MDR tox: KB-V1 MDR subline cytotoxicity; hit rate 3.4% among 400,000; Potency, µM (titrated, usually from 46.1 µM), actives largely listed as cytotoxic; KB-V1 MDR cells viability, CellTiter-Glo, 72 h; also: % is scaled to controls: 0 for no effect and ±100 for the full control effect; nearly all actives have a fitted effect of over 60% in size
#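 In this primary screen, KB-V1 cells overexpressing P-gp are incubated with library compounds (lowest to highest concentration) for 72 h at 37 degrees C before a luminescent ATP viability read.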
# KB-3-1 cytotox: KB-3-1 parental cell cytotoxicity; hit rate 1.4% among 400,000; AID 1347075; Potency, µM (doses to about 46.1 µM), most hits filed as cytotoxic; KB-3-1 viability, CellTiter-Glo ATP luminescence, 72 h; also: % is scaled to controls: 0 for no effect and ±100 for the full control effect; nearly all actives have a fitted effect of over 60% in size
#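 Parental KB-3-1 adenocarcinoma cells in phenol-red-free DMEM with 10% FBS were pin-treated with compounds at several concentrations, incubated 72 h at 37 °C, and viability read by CellTiter-Glo luminescence; concentration-effect curves were fitted after normalization.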
# HT1080-NT tox: kills 2HG-producing HT-1080-NT fibrosarcoma cells | HT-1080-NT fibrosarcoma viability, CellTiter-Glo ATP luminescence, 48 h | Potency, µM (doses to about 46.1 µM), for inactives: at the highest dose activity, negative = less viability, actives largely listed as cytotoxic | hit rate 1.6% among 360,000 | AID 686970;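 also: NT is the 2HG producing partner of a matched IDH1 knockdown line; 0% = DMSO-treated cells and -100% = media-only wells without cells; nearly all actives have a fitted effect of over 55% in size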
#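 HT-1080-NT fibrosarcoma cells (2HG-overproducing), 750 cells/well in RPMI with 5% FBS, dosed after 2 h and incubated 48 h at 37C. CellTiter-Glo luminescence normalized to DMSO and no-cell wells; concentration-response curves fitted and classed.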
# HepG2 viability: HepG2 cytotoxicity, counter-screen for TGF-b inhibitors. Potency, µM (titrated, usually from 46.1 µM), inactives show at the highest dose activity change, negative = cytotoxicity, usual class: cytotoxic. HepG2 CAGA-GFP viability, ATP luminescence, 18 h. hit rate 0.76% among 410,000. AID 588856
#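 CellTiter-Glo luminescence gave cytotoxicity after 18 hours at 37 degrees C. The cells were HepG2 CAGA-GFP in 1% FBS DMEM, stimulated with 500 pg/mL TGF-beta after compound addition. %Activity was normalised to no-cell wells (complete cell-killing) and DMSO (no toxicity), and curves were fitted and classified.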
# HT1080 IDH1KD tx: kills HT-1080 cells with IDH1 knockdown. hit rate 2% among 360,000. HT-1080 IDH1 knockdown viability, ATP luminescence, 48 h. Potency, µM (top dose mostly 46.1 µM), for inactives: at the top dose activity, negative = toxicity, most hits filed as cytotoxic. AID 686971;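 also: 0% = DMSO wells and -100% = cell-free medium wells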
#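 CellTiter-Glo luminescence after 48 h compound exposure at 37 degrees C of IDH1-knockdown HT-1080 cells in 5% FBS RPMI. %Activity scaled between DMSO wells and cell-free media wells, with curves fitted and assigned curve classes.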
# An asterisk follows results filed as active; i = inactive; ? = inconclusive; . = no result shown; ! = a repeat was not active; [ ] = remark or other dose. A selection: hits, their analogues and other compounds. The true share with any hit is near 6.6%. Calls follow the shape of the dose curve; as a rule, active = well fitted curve in the direction sought with a large enough effect; inconclusive = small, poorly fitted or top-dose-only effect, or another doubt; inactive = no such curve, though single readings can be large; an effect the other way counts as inactive or inconclusive. Potency is read from the fitted curve at half-maximal effect.
SMILES,TGFb SMAD3 inh,KB-V1 MDR tox,KB-3-1 cytotox,HT1080-NT tox,HepG2 viability,HT1080 IDH1KD tx
COc1ccccc1CCNC(=O)CCCn1c(=O)c2cccn2c2cccnc21,.,.,.,.,2%,.
Cn1cc(C2NC(=O)c3ccccc3N2)c2ccccc21 (centres undefined),-12%,1.5µM*,1.2µM*,4.6µM*,1%,8.2µM*
Cc1ccc(NC(=O)CSc2nc(-c3ccco3)nc3cc(=O)[nH]n23)cc1C,-17%,i,i,.,1%,.
COc1ccccc1CNc1ncnc2cc(Cl)ccc12,?,?,i,-12%,-20%,-18%
O=C(c1c2c(nc3ccccc13)C(=O)N(C1CCCCC1)C2)N1CCN(c2ccc(F)cc2)CC1,8%,i,i,.,0%,.
CCc1nnc2c3ccccc3nc(N3CCN(c4cc(Cl)ccc4C)CC3)n12,-18%,i,i,.,5%,.
Cc1ccc2c(CC(=O)N3CCN(c4cccc(Cl)c4)CC3)coc2c1,?,i,i,.,-24%,.
COC(=O)c1ccccc1NC(=O)C1CCCN(C(=O)c2cnn(-c3ccc(F)cc3)c2-n2cccc2)C1 (centres undefined),0%,18µM*,?,.,-4%,.
CC(OC(=O)c1cc2sccc2n1C)C(=O)NCc1ccc(F)cc1 (centres undefined),-5%,?,i,-19%,-22%,?
Cc1ccc(C(=O)C2CCN(CC(=O)NC3CCCCC3)CC2)cc1,-2%,13µM*,i,-18%,-24%,-27%
O=C(NCCS(=O)(=O)N1CCN(c2ccccc2F)CC1)C(c1ccccc1)c1ccccc1,1%,.,.,.,1%,.
CCn1c(=O)c2cc(C(=O)NC3CCC(C)CC3)sc2c2ccccc21 (centres undefined),-1%,i,i,.,-20%,.
COc1cccc(-c2nc(CS(=O)(=O)CC(=O)Nc3c(C)cc(C)cc3C)c(C)o2)c1,10µM*,i,i,.,-79%,.
COc1ccc(-n2c(SCC(=O)Nc3nnc(C)s3)nc3c([nH]c4ccccc43)c2=O)cc1,4%,.,.,.,-9%,.
CCCN1CCC(=O)N(C(CSc2ccc(Br)cc2)c2ccccc2)CC1 (centres undefined),-9%,.,.,.,1%,.
COC(=O)c1cc(NC2(c3ccccc3)C(=O)c3ccccc3C2=O)cc(C(=O)OC)c1,-10%,?,i,.,-7%,.
O=C1c2cccc3cccc(c23)C(=O)N1CCN1CCN(C(=S)Nc2ccc(Cl)cc2)CC1,-16%,i,i,0%,1%,4%
COc1cc2c(c(OC)c1OC)-c1ccc(SC)c(=O)cc1C(NC(=O)c1ccccc1)CC2 (centres undefined),?,0.73µM*,0.0092µM*,?,1%,?
O=[N+]([O-])c1cccc(CN2C(COCc3ccccc3)CCC=CS2(=O)=O)c1 (centres undefined),-19%,.,.,.,-25%,.
CO[C@H]1C[C@@H]2CC[C@@H](C)[C@@](O)(O2)C(=O)C(=O)N2CCCC[C@H]2C(=O)O[C@H]([C@H](C)C[C@@H]2CC[C@@H](O)[C@H](OC)C2)CC(=O)[C@H](C)/C=C(/C)[C@@H](O)[C@@H](OC)C(=O)[C@H](C)C[C@H](C)C=C/C=C\C=C/1C,4.5µM*,?,i,.,-28%,.
Cc1ccc2cc(C#N)c(NCCNC(=S)NCCCN(C)C)nc2c1C,-23%,i,i,21µM*,-11%,?
COc1ccc(S(=O)(=O)N2CCOCC2)cc1NC(=O)Cc1ccc2c(c1)OCCO2,-18%,18µM*,i,0%,-21%,-5%
Cc1cc(N/N=C2/CCCc3ccccc32)nc2ccccc12,16µM*,?,?,?,11µM*,-19%
Cc1nc(-c2ccccn2)sc1C(=O)Nc1ccc(F)cc1F,-20%,10µM*,i,-13%,-43%,6%
C/C(=N\NC(=O)c1ccc(Br)cc1)C1C(=O)c2ccccc2C1=O,?,?,?,2.2µM*,-79%,1µM*
SMILES,TGFb SMAD3 inh,KB-V1 MDR tox,KB-3-1 cytotox,HT1080-NT tox,HepG2 viability,HT1080 IDH1KD tx
COc1ccc(OC)c(C2=NS(=O)(=O)N(C)C(C(=O)Nc3ccc(F)cc3F)=C2)c1,?,13µM*!,i,-25%,-14%,-16%
COc1ccc(OC)c(NC(=O)Cn2cc(C(=O)c3ccco3)c3ccccc32)c1,-2%,23µM*,i,-10%,-25%,0%
O=C(CC1N=C2c3ccccc3N=C(SCc3ccccc3Cl)N2C1=O)NC1CCCCC1 (centres undefined),?,?,i,.,-17%,.
COc1ccc(Nc2c3c(nc4ccc(NC(=O)/C=C/c5cc(OC)c(OC)c(OC)c5)cc24)CCCC3)cc1OC,3.2µM*,.,.,.,2.8µM*,.
C=C1C(=O)O[C@@H]2[C@H]1[C@@H](OC(=O)/C(C)=C/C)C/C(C)=C\C(=O)/C=C(\C)[C@@H]2O,7.1µM*,?,2.9µM*,?,11µM*,?
C=CCn1c2ccccc2c2n[nH]c(=S)nc21,3%,?,i,0%,-35%,-2%
O=C(Nc1cccc(C(F)(F)F)c1)N1CCC(CN2CCCCCC2)CC1,0%,.,.,.,-2%,.
Cc1cc(/C=N/n2cnnc2)c(C)n1-c1ccc(OCc2ccc(Cl)cc2Cl)cc1,8.9µM*,5.2µM*,7.3µM*,23µM*,-74%,-24%[9.24 µM]
CCN1C[C@@H]2[C@@H]3C(=O)N(C)C(=O)[C@@H]3[C@](C)(C1=O)N2C(=O)c1ccc(F)cc1,9%,i,i,7%,7%,17%
COc1cccc(Nc2sc(C(=O)c3ccc4c(c3)OCO4)c(N)c2S(=O)(=O)c2ccccc2)c1,36%,?,i,.,6%,.
Cc1ccc(F)cc1-c1cc(C(=O)NCc2cc(C(F)(F)F)cc(C(F)(F)F)c2)[nH]n1,-15%,i,i,?,-35%,?
Cc1cc(=O)oc2cc(OCCCC[n+]3ccccc3)ccc12,1%,i,i,19%,-35%,3%
CCOCCCn1c(=N)c(S(=O)(=O)c2ccc(Cl)cc2)cc2c(=O)n3cccc(C)c3nc21,4%,?,i,.,-2%,.
CC(=O)Oc1ccccc1Cn1c(C)c(C(=O)N(C)Cc2ccc(F)cc2)sc1=O,?,18µM*,?,2%,-2%,-18%
O=C(N/N=C/c1ccccc1[N+](=O)[O-])c1cccs1,7%,i,i,8%,-17%,3%
COc1ccc(N2CCN(C(CNC(=O)C(=O)NCc3ccc(F)cc3)c3cccnc3)CC2)cc1 (centres undefined),-26%,i,i,.,1%,.
Cc1ccc(C(=O)N2CCCCC2)cc1S(=O)(=O)N1CCCC1,-20%,i,i,0%,-4%,7%
CCN(CC)c1ccc(C=Nc2cccnc2Cl)c(O)c1,-2%,i,i,-1%,-13%,-1%
CC(=O)/C(C#N)=C1\NC(=O)C(Cc2ccccc2C)S1 (centres undefined),-23%,5.8µM*,?,-24%,-21%,?
O=C(Nc1ccc(N2CCCC2)cc1)c1cc(Br)ccc1Cl,-12%,?,21µM*,?,-13%,?

# Screens: PubChem, National Center for Advancing Translational Sciences (NCATS)
